91 compounds from PubChem BioAssay AID540256 (National Center for Advancing Translational Sciences (NCATS), 2011) can be followed below.

Out of some 300,000 compounds screened, about 3,700 (1.2%) were called active. Roughly 20% stayed inconclusive and do not appear here. The call rests on the fitted dose curve; tested in HEK293 cells. What follows is part of a selection rich in actives, with near analogues and random picks from the rest. Where a call stands in place of a potency, no number is given.
Potency means the concentration at half of the fitted maximal effect.

This experiment is described as follows: qHTS for Inhibitors of binding or entry into cells for Lassa Virus. Further: nearly all actives have a fitted effect of over 50% in size. The following applies: Lassa virus pseudotype entry inhibition, cell reporter; series mostly up to 37.9 µM.
Turning to `NC(=S)N/N=C/c1ccc([N+](=O)[O-])cc1`, the Potency result is “inactive”.

As to `Cc1nnc(SCC(=O)NCc2ccccc2)s1`, the Potency entry is “inactive”.

As for `CCc1ccc(NC(=O)CN2CCC(C(=O)c3ccc(OC)cc3)CC2)cc1`, the Potency result is “inactive”.

For the compound `CC(C)OCCCNC(=O)CN1C(=O)/C(=C/c2ccccc2F)Oc2ccccc21`, the Potency result was “inactive”.

For the compound `S=C(Nc1ccccc1)Nc1ccc2ccccc2c1`, the Potency result is “inactive”.

With `COc1cccc(N(CC(=O)N2CCc3ccccc3C2)S(C)(=O)=O)c1`, the Potency entry is “inactive”.

For the compound `Cc1c(CCO)c(=O)n(-c2ccccc2)n1S(=O)(=O)c1ccc(F)cc1`, the Potency result was “inactive”.

`S=C(NN=C1CCN(Cc2ccccc2)CC1)NC1CCCCC1`: the Potency entry is “inactive”.

`COc1cccc(NC(=O)CC2C(=O)NCCN2C(=S)Nc2ccc(F)cc2)c1` (stereo unspecified): the Potency result was “inactive”.

With `Cc1cc(F)ccc1NC(=S)NCCc1ccccc1`, the Potency entry is “inactive”.

Take `CCOc1nc(-c2ccc(OC)cc2)ccc1-c1noc(-c2cc(OC)c(OC)c(OC)c2)n1`: the Potency result is “inactive”.

For `COc1cc(NC(=O)c2ccccc2NS(=O)(=O)c2ccc(Cl)s2)cc(OC)c1`, the Potency is 11.2 µM (active).

For the compound `CCOc1ccc(/C=C(/C#N)c2nnc(N3CCOCC3)n2-c2ccccc2)cc1OC`, the Potency entry is “inactive”.

As to `O=C(/C=C\NCC(=O)c1ccccc1)c1ccccc1`, the Potency entry is “inactive”.

Consider `Cc1cccc(NC(=S)NCc2ccc3[nH]c4c(c3c2)CCCC4)c1`, for which the Potency was 20.6 µM (active).

Turning to `CC(C)OC(=O)c1ccc(NCc2cc(O)ccc2O)cc1Cl`, the Potency is 10 µM (active).

Turning to `Cc1[nH]nc(-c2ccc(OCc3cnn(-c4ccccc4)c3)cc2O)c1Oc1ccc(Cl)cc1`, the Potency result is “inactive”.

For the compound `Cc1nnc(SCC(=O)N2CCc3ccccc3C2)s1`, the Potency entry is “inactive”.

With `CC(C)Cn1cnc2c1c(=O)n(CC(=O)NN)c(=O)n2Cc1ccccc1`, the Potency entry was “inactive”.

Turning to `CC(C)c1ccc(C=NNc2ccc([N+](=O)[O-])cn2)cc1`, the Potency result was “inactive”.

Turning to `CC(=O)Nc1cccc(NC(=O)c2c(-c3ccccc3)noc2C)c1`, the Potency result was “inactive”.

As to `CSc1ncc(C(=O)Nc2ccc(C)cc2C)c(C)n1`, the Potency entry was “inactive”.

For `CC1(C)N=C(N)NC(Nc2ccc(Cl)cc2)=N1`, the Potency entry was “inactive”.

In the case of `C=CCN1C(=O)N(Cc2ccccc2)c2ccccc2S1(=O)=O`, the Potency entry is “inactive”.

Consider `CCOC(=O)C1CCCN(C(=O)C2CCN(S(=O)(=O)c3ccc(Cl)c(C(F)(F)F)c3)CC2)C1` (stereo unspecified), for which the Potency entry is “inactive”.

As to `Cc1ccc(NC(=S)NC(=O)c2ccc(-c3ccccc3)cc2)cc1`, the Potency entry was “inactive”.

In the case of `O=C(Nc1ccc(NC(=O)c2cccs2)cn1)c1ccco1`, the Potency is 3.98 µM (active).

For `CN(CC(=O)Nc1ccccc1C(F)(F)F)C(=O)Cc1ccccc1F`, the Potency entry was “inactive”.

Regarding `COc1ccccc1C(=O)Nc1ccc(Nc2ccccc2)cc1`, the Potency result is “inactive”.

As for `O=C(CN1C(=O)c2ccccc2S1(=O)=O)NC1CCCCC1`, the Potency result is “inactive”.

On to `O=C(CSc1nc2ccccc2c(=O)n1CCCO)N1CCc2ccccc21`, for which the Potency entry was “inactive”.

For the compound `COc1ccc(-c2cc(C(=O)N(C)Cc3ccccc3)c3ccccc3n2)cc1`, the Potency is 10 µM (active).

`Cc1ccc(S(=O)(=O)N2CCCCC2)cc1C(=O)N(C)CC(=O)Nc1cccc(F)c1`: the Potency entry was “inactive”.

As for `Cc1ccc(S(=O)(=O)N(CC(=O)N2CCc3ccccc3C2)c2cccc(Cl)c2)cc1`, the Potency is 14.1 µM (active).

For `Cc1ccc(OCc2cc(C(=O)N(C)CCn3ccnc3C)no2)cc1C`, the Potency entry was “inactive”.

Take `CCCn1c(C)cc(-c2csc(NC(=O)CCc3nc4ccccc4c(=O)[nH]3)n2)c1C`: the Potency entry was “inactive”.

Take `COc1cc(/C=C2\SC(=S)N(Nc3ncc(C(F)(F)F)cc3Cl)C2=O)cc(OC)c1OC`: the Potency result was “inactive”.

Take `Cc1cc(C(=O)CCl)c(C)n1CC1COc2ccccc2O1` (stereo unspecified): the Potency entry is “inactive”.

Take `C/C(=N\NC(=O)c1cc(-c2ccc(O)cc2)nc2ccccc12)c1cccnc1`: the Potency result was “inactive”.

For `Cc1ccc2c(c1)C1CN(C)CCC1N2S(=O)(=O)c1cccc(F)c1` (stereo unspecified), the Potency entry is “inactive”.

Turning to `CC(C=Cc1ccccc1)=NNS(=O)(=O)c1ccc([N+](=O)[O-])cc1`, the Potency entry was “inactive”.

Turning to `O=C(Nc1cc(S(=O)(=O)N2CCCCC2)ccc1Cl)C1COc2ccccc2O1` (stereo unspecified), the Potency result is “inactive”.

In the case of `CCOc1cc2ccccc2cc1C(=O)Nc1ccccn1`, the Potency entry was “inactive”.

Consider `Cn1cc(C2OC(=O)c3ccccc32)c2ccccc21` (stereo unspecified), for which the Potency entry was “inactive”.

Consider `COc1cccc(/C(C)=N/Nc2ncc(Cl)cc2Cl)c1`, for which the Potency result is “inactive”.

In the case of `c1ccc(C(=NNc2nc3ccccc3s2)c2ccccn2)cc1`, the Potency is 12.6 µM (active).

`O=C(c1cn(-c2ccccc2)nc1-c1cc2ccccc2oc1=O)N1CCOCC1`: the Potency entry is “inactive”.

On to `COc1ccc(NC(=O)c2ccc3nc(C(C)C)oc3c2)cc1OC`, for which the Potency entry is “inactive”.

As for `Cc1cccc2cc3c(N)c(C(=O)N4CCCc5ccccc54)sc3nc12`, the Potency is 2.82 µM (active).

As to `CSc1ccccc1N1CCN(CCCCCC(=O)NC2CCCc3ccccc32)CC1` (stereo unspecified), the Potency was 11.6 µM (active).

As to `COc1cc(C(=O)Nn2c(CC(C)C)nc3ccccc3c2=O)cc(OC)c1OC`, the Potency result was “inactive”.

`c1ccc(CCc2ccccn2)cc1`: the Potency result was “inactive”.

As to `COc1ccccc1N1CC(C(=O)Nc2nnc(SCC(=O)NCC3CCCO3)s2)CC1=O` (stereo unspecified), the Potency entry is “inactive”.

Consider `Cc1ccc(S(=O)(=O)NCCC(=O)OCC(=O)N(C)c2ccccc2)cc1`, for which the Potency result is “inactive”.

In the case of `Cc1cc(C(=O)Cn2cnc3cc([N+](=O)[O-])ccc3c2=O)c(C)n1CC1CCCO1` (stereo unspecified), the Potency result is “inactive”.

Consider `Cc1ccc(-n2c(SCC(=O)Nc3ncc(Cl)cc3Cl)nc3ccccc32)cc1`, for which the Potency is 0.291 µM (active).

As for `COc1ccc(-c2csc(NC(=O)c3ccc(N4C(=O)CCC4=O)cc3)n2)cc1OC`, the Potency entry is “inactive”.

Regarding `O=C(Cc1ccccc1Cl)N1CCOCC1`, the Potency result is “inactive”.

`COc1ccc(C(CNC(=O)c2cc3c(s2)CCCC3)N2CCOCC2)cc1` (stereo unspecified): the Potency entry is “inactive”.

As for `COC(=O)c1ccc(OC(=O)c2cnccn2)cc1`, the Potency entry is “inactive”.

In the case of `CCOc1ccc(/C=N\NC(=O)c2c(C)nc3cc(C)ccn23)cc1`, the Potency result is “inactive”.

Consider `CCC1([N+](=O)[O-])COC(c2ccc(C(C)C)cc2)OC1` (stereo unspecified), for which the Potency entry was “inactive”.

Turning to `CN1CCCC(OC(=O)COc2ccc(Br)cc2)C1` (stereo unspecified), the Potency entry is “inactive”.

Regarding `Cc1nc(N2CCOCC2)c2c(C)c(C(=O)Nc3ccc(C(F)(F)F)cc3)sc2n1`, the Potency was 2.24 µM (active).

`CN1CCOC1c1ccc(C2OCCN2C)cc1` (stereo unspecified): the Potency result is “inactive”.

Take `O=S(=O)(O)c1cc2onnc2c2ccccc12`: the Potency entry was “inactive”.

With `COc1ccc(C(=O)ON=C2c3ccccc3-c3ccccc32)cc1OC`, the Potency result is “inactive”.

Consider `Cc1[nH]c2ccc(S(N)(=O)=O)cc2c1C`, for which the Potency entry is “inactive”.

As to `CC1(C)C/C(=N/Nc2ccc([N+](=O)[O-])cc2[N+](=O)[O-])C(C)(C)O1`, the Potency entry was “inactive”.

In the case of `CCOc1ccc(C(=O)Nc2ccc3nc4c(c(Nc5ccccc5OC)c3c2)CCCC4)cc1`, the Potency is 11.2 µM (active).

`CSCCC(NS(=O)(=O)c1ccc(C)cc1)C(=O)N(C)CC(=O)Nc1ccccc1Br` (stereo unspecified): the Potency entry is “inactive”.

Take `Cc1ccc(C(CC(=O)O)NC(=O)c2ccc(S(=O)(=O)N3CCCC3)cc2)cc1` (stereo unspecified): the Potency entry was “inactive”.

Regarding `COc1ccc(N2CCN(C(=O)CCNC(=O)c3ccc(Br)cc3)CC2)cc1`, the Potency entry is “inactive”.

Take `COCCn1cnnc1SCC(=O)Nc1cccc(S(=O)(=O)N2CCCCC2)c1`: the Potency result was “inactive”.

On to `Cc1ccsc1C(=O)OCC(=O)c1cc(C)n(CC2CCCO2)c1C` (stereo unspecified), for which the Potency is 2.59 µM (active).

As for `CC(C)(C)c1nnc2sc(SCC(O)=C(C#N)c3nc4ccccc4[nH]3)nn2c1=O`, the Potency entry is “inactive”.

Consider `CC(Nc1nc(N2CCCC2)nc2ccccc12)c1ccccc1` (stereo unspecified), for which the Potency is 12.6 µM (active).

`COC(=O)CC(CC(=O)OC)n1cccc1`: the Potency result was “inactive”.

As to `O=C(/C(=C/c1cccc(Cl)c1)c1nc2ccccc2[nH]1)c1ccccc1`, the Potency is 10 µM (active).

Take `O=C1c2ccccc2C2=Nc3ccccc3SC(c3ccccc3F)C12` (stereo unspecified): the Potency was 20.6 µM (active).

Take `COc1ccc(-c2cc(C(=O)n3cnc4ccccc43)c3ccccc3n2)cc1`: the Potency result was “inactive”.

For the compound `Cc1cc(C)c2nc3nc(C)cc(C)c3c(N)c2c1`, the Potency is 12.6 µM (active).

Consider `Fc1ccc2[nH]c3c(N4CCN(Cc5ccc6c(c5)OCO6)CC4)ncnc3c2c1`, for which the Potency was 15.8 µM (active).

For the compound `O=C1c2ccccc2C(=O)C1c1ccccc1F`, the Potency result was “inactive”.

As to `O=C(CNC(=O)c1ccccc1Br)NCCSc1ccc(Br)cc1`, the Potency entry is “inactive”.

Take `Cc1ccc(/C=N/NC(=O)COc2ccccc2-c2ccccc2)cc1`: the Potency is 1.64 µM (active).

As for `O=C1c2ccccc2C(=O)C1C(=O)C1CC1`, the Potency entry is “inactive”.

As to `Cc1cc2c(cc3c(SCc4nc(-c5ccccc5)oc4C)nnc(C)n32)o1`, the Potency result is “inactive”.

With `CCOc1cc(N2CCOCC2)c(OCC)cc1NC(=O)c1cc(C)nc2ccccc12`, the Potency result is “inactive”.

Regarding `Oc1[nH]c2ccccc2c1N=Nc1c(F)c(F)c(F)c(F)c1F`, the Potency result is “inactive”.

`Cc1ccc(S(=O)(=O)NC(=O)Nc2nc(-c3ccc(F)c(F)c3)cs2)cc1`: the Potency entry was “inactive”.
